Shown are actives, neighbours in structure and some others; about 0.49% of the full set was active somewhere.
Vif-A3F inh: inhibitors of Vif-A3F interaction | Potency, µM (doses to about 46.1 µM) | HeLa A3F-eYFP + Vif (tagged APOBEC3F with the HIV-1 protein that degrades it), YFP fluorescence increase | 390,000 tested, 0.2% active; also: nearly all actives have a fitted effect of over 65% in size
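HeLa cells stably expressing Vif plus C-terminally eYFP-tagged A3F were seeded, incubated overnight at 37 deg C, dosed with compound, incubated overnight again at 37 deg C. Yellow fluorescence (Ex 488/Em 500-530) reported blocked Vif-mediated A3F-eYFP degradation.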
Vif-APOBEC3G blk: blocks the Vif interaction with human APOBEC3G. Q9HC16. HeLa A3G-eYFP + Vif (tagged APOBEC3G with the HIV-1 protein that degrades it), YFP fluorescence, overnight. Potency, µM (doses to about 46.1 µM), actives largely listed as inhibitors. 410,000 tested, 0.076% active. AID 602310; also: nearly all actives have a fitted effect of over 60% in size
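HeLa cells stably expressing Vif and C-terminally eYFP-tagged A3G, seeded overnight at 37 deg C, then exposed to compound by pintool overnight at 37 deg C. Rise in yellow fluorescence (Ex 488/Em 500-530, Acumen) marks blocked Vif-driven A3G degradation.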
Epigenetic derep: epigenetic control regulation, reporter derepression | murine LDR cells, GFP reporter derepression, 30 h | AID 1865 | Potency, µM (titrated, usually from 53.9 µM), actives largely listed as activators | 280,000 tested, 0.2% active; also: nearly all actives have a fitted effect of over 60% in size
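Murine LDR cells carrying a silenced, genomically integrated CMV-driven GFP reporter were exposed to compound for 30 hours at 37 C. After PBS washes, GFP-positive cells (20–120 um objects) were counted by laser-scanning microplate cytometry.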
Anesthetic bind: binds horse apoferritin like a general anesthetic; P02791; apoferritin/1-aminoanthracene competitive binding, fluorescence; AID 485281; Potency, µM (top dose mostly 77.5 µM), most hits filed as inhibitors; 350,000 tested, 0.074% active; also: nearly all actives have a fitted effect of over 20% in size
Target sequence (P02791 2-175 limits assumed): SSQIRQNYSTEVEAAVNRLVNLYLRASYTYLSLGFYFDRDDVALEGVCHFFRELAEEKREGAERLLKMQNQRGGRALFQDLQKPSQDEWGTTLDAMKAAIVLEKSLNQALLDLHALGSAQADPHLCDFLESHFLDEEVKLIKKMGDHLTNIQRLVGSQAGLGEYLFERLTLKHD
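Steps: apoferritin (10 uM) was premixed with half-saturated 1-AMA in PBS, compounds were pin-transferred, plates stood 10 min at room temperature, fluorescence was read at 380/535 nm, and curves were fitted with a Hill equation.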
LDHA block: LDHA (human) enzyme inhibition; purified LDHA, NADH/diaphorase-resazurin fluorescence; hits give low values; activity change, % (values are at about 110 or 230 µM); 480,000 tested, 0.15% active; AID 1347041; in the data active = activity change below about -30%; inconclusive = mostly about -25% to -30%
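LDH5 2 nM; NADH 0.06 mM, pyruvate 0.2 mM; 200 mM Tris pH 7.4, EDTA, Tween-20; 5 min RT. Detection: diaphorase 0.133 mg/mL + resazurin 37 µM, fluorescence ex540/em590 at 0 and 20 min; normalized to enzyme-free and DMSO wells.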
A number is an active result; – = inactive; ? = inconclusive; · = no result given; ! = a repeat was not active; [ ] = another dose, or the depositor's remark. Unless noted, calls follow the shape of the dose curve; as a rule, active = well fitted curve in the direction sought with a large enough effect; inconclusive = small, poorly fitted or top-dose-only effect, or another doubt; inactive = no such curve, though single readings can be large; an effect the other way counts as inactive or inconclusive.

SMILES	Vif-A3F inh	Vif-APOBEC3G blk	Epigenetic derep	Anesthetic bind	LDHA block
OCCN1CCN(C(=S)Nc2cccc(C(F)(F)F)c2)CC1	–	–	–	–	-33!
O=C(Cn1nc(-c2ccccc2)ccc1=O)NCc1ccc(F)cc1	–	–	–	?	–
Cc1ccccc1NCc1ccccc1O	–	–	–	18µM	–
CC1CCN(c2ccc3c(c2)S(=O)(=O)c2cccc(C(=O)NCc4cccc(F)c4)c2C3=O)CC1	?	20µM	·	·	–
CCc1ccc(CNC(=O)Cn2nc(-c3ccc(C)cc3)ccc2=O)cc1	–	–	–	10µM	–
Cc1cc(C)c(O)c(-c2cc(C(=O)Nc3c(C)n(C)n(-c4ccccc4)c3=O)[nH]n2)c1	–	–	–	–	–
S=C(N/N=C/c1ccccc1Br)Nc1ccccc1	·	·	·	·	–
Cn1c(-c2ccccc2)csc1=N	·	·	·	·	-49.2
CCOc1ccc(OCC)c(Nc2nc3ccc(C(=O)c4ccccc4)cc3n3cnnc23)c1	–	–	–	–	–
CCOC(=O)c1ccc(Cl)c(NC(=O)c2ccc(-c3ccccc3)cc2)c1	–	–	–	–	–
O=C1NC(=O)c2cc(Nc3ccc(F)cc3)c(Nc3ccc(F)cc3)cc21	·	·	–	–	·
CCOc1ccc2c(c1)cc(C(=O)Nc1ccc(OC)cc1)n2C	·	·	·	·	–
CCS(=O)(=O)N1CCc2cc(C(=O)N3CCN(c4cccc(C(F)(F)F)c4)CC3)ccc21	–	13µM	–	?	–
COc1cc(C(=O)Nc2sc3c(c2C#N)CCN(C(C)=O)C3)cc(OC)c1OC	–	?	–	–	–
CN=c1scc(-c2ccccc2)n1C	·	·	·	·	–
COc1cc(-c2nc3ccc(C)cn3c2NCc2ccccc2)ccc1SC1CCCCC1	–	10µM	·	·	–
CC(C)N1CCc2c(sc(NC(=S)NC(=O)c3ccccc3)c2C#N)C1	?	?	–	–	–
CCCN1CCc2c(sc(NC(=S)NC(=O)c3ccccc3)c2C#N)C1	25µM	–	?	–	–
CCN(CC)CCSc1nnc(Nc2ccccc2)n1-c1ccccc1	–	–	–	–	–
CCOC(=O)c1c(-c2ccccc2)csc1NC(=O)/C(C#N)=C/c1ccc(O)c(OC)c1	?	–	25µM	–	–
COc1ccccc1N(CCC#N)C(=O)Cn1nc(C(=O)O)c2ccccc2c1=O	·	·	·	·	–
COCCCn1c(SCC(=O)Nc2ccc(F)cc2)nc2c(sc3ccccc32)c1=O	–	–	–	–	–
CCc1ccc(NC(=O)c2nc3ccccc3nc2N2CCCC2)cc1	·	·	·	·	-31
O=C(Nc1nnc(-c2cccs2)o1)c1cccc(Oc2ccccc2)c1	–	–	–	–	-32.8
S=C(Nc1ccccc1)Nc1nccs1	–	–	12.6µM	–	–
SMILES	Vif-A3F inh	Vif-APOBEC3G blk	Epigenetic derep	Anesthetic bind	LDHA block
CC1(C)CC(N2CCOCC2)=CC(=[N+]2CCOCC2)C1	–	–	–	–	–
CCCCN1C(=O)/C(=C2/Sc3ccccc3N2C)S/C1=N\c1ncn[nH]1	22µM	–	–	–	–
O=C(NCc1ccccc1Cl)c1ccc(Nc2nc3ccccc3n3nnnc23)cc1	?	–	10µM	–	–
Cc1cccc(N2C(S)=C(C#N)C(=O)NC2c2ccco2)c1 (configuration not stated)	?	–	–	–	–
Cc1c(Cl)cccc1NC(=S)NCCc1ccc(S(N)(=O)=O)cc1	–	–	–	–	–
O=C(O)c1ccc(Nc2ccc([N+](=O)[O-])c3nonc23)cc1	–	–	·	–	–
CCS(=O)(=O)N1CCN(Cc2ccccc2OC)CC1	–	–	–	–	-31
CC(=O)c1cccc(Oc2cc(NN3CCCCC3)c([N+](=O)[O-])cc2[N+](=O)[O-])c1	–	–	·	?	–
COc1ccc(-c2[nH]n(-c3ccc([N+](=O)[O-])cc3)c(=O)c2C=NCc2ccccc2)cc1	?	–	13µM	–	–
CCOC(=O)c1cnc2ccc(C)cc2c1NCCO	·	–	–	–	–
COc1ccc2c(c1)c1ncnc(N3CCN(Cc4ccc5c(c4)OCO5)CC3)c1n2C	·	·	–	–	·
CC(C)(C)c1cc(NC(=O)Nc2ccccc2)no1	–	–	·	–	–
COc1ccc(-c2csc(/C(C#N)=C/Nc3ccc4c(c3)OCCO4)n2)cc1	?	–	10µM	–	–
Cc1[nH]c2ccccc2c1N=Nc1cc(C(=O)O)cc(C(=O)O)c1	–	–	–[10.1 µM]	–	-34

From PubChem
